Compound activity from PubChem.
Hits are enriched below; roughly 1.8% of the tested compounds scored in any of these assays.
GLP1R inv ag: GLP-1 receptor (human) inverse agonism; P43220; HEK293 GLP-1R CRE-luciferase, luminescence, 24 h; GLP-1R form is constitutively active; Potency, µM (titrated, usually from 38.3 µM), for the others: at the highest dose activity change, negative = inhibition, usual class: inhibitors; 1.6% of 410,000 active; AID 624417; also: potency is read from the fitted curve at half-maximal effect; % is scaled to controls: 0 for no effect and ±100 for the full control effect; nearly all actives have a fitted effect of over 55% in size
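Inverse agonism was detected as reduced cAMP-driven luciferase luminescence after 24 h compound treatment. The cells were HEK293 clones expressing constitutively active human GLP-1R with the reporter. Reporter-only and GPR119 cell lines served as counterscreen controls.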
GLP1R cytotox: cytotoxicity in counter-screen for GLP-1R inverse agonists | HEK293 cAMP-luciferase reporter cells, luminescence, 24 h | Potency, µM (highest dose often 38.3 µM), for inactives: at the highest dose activity change, negative = inhibition, hits mostly inhibitors | 0.13% of 410,000 active | AID 624418;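 also: loss of luciferase light is scored as toxicity; potency is read from the fitted curve at half-maximal effect; % is scaled to controls: 0 for no effect and ±100 for the full control effect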
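Seeding density was 200 cells/uL; after overnight-length (12 h) culture, 23 nL compounds went on for 24 h at 37 °C. Readout used a luciferase detection reagent, luminescence taken after 12 min at room temperature.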
TRPML1 inh: blocks the human TRPML1 channel. TRPML1-inducible cells, Ca2+ dye fluorescence, FDSS; hits give low values; inhibition of EC80 agonist-evoked calcium signal. 0.02% of 390,000 active. AID 624415. activity change, negative = inhibition, % (test concentration not listed); in the data active = activity change below about -50%; inconclusive = between about -30% and that limit;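 also: stimulus is agonist 54-4 at its EC80 concentration; % is scaled to controls: 0 for no effect and ±100 for the full control effect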
Target sequence (Q9GZU1 whole entry, looked up): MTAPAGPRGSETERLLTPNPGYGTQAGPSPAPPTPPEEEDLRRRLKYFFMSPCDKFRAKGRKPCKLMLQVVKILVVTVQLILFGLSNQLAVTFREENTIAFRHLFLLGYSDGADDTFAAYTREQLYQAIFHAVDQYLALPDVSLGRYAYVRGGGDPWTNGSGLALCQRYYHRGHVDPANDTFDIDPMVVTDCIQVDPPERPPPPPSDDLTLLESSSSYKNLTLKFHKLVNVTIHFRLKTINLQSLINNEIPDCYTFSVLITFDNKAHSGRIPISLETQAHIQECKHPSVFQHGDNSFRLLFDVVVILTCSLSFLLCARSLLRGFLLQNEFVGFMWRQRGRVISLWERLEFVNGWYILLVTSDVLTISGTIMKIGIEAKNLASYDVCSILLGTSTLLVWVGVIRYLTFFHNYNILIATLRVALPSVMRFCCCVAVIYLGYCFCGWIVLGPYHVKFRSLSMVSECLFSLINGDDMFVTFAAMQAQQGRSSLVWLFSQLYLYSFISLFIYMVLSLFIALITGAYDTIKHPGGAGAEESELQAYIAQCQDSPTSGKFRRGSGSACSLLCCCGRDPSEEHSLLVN
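Calcium fluorescence in TRPML1-DL cells induced overnight with Tet: a 110 s read after compound pin addition, then a 110 s antagonist read after challenge with 54-4 at 4 uM final (EC80).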
GLP-1R agonist: activates the human GLP-1 receptor. P43220. HEK293 GLP-1R CRE-luciferase, luminescence, 4-6 h; cells express a hypersensitive GLP-1R form. Potency, µM (titrated, usually from 45.6 µM), for the others: at the top dose activation, usual class: activators. 0.007% of 380,000 active. AID 624172; also: potency is read from the fitted curve at half-maximal effect; % of control where 0% means no effect
TRPML1 ag: human mucolipin-1 channel agonism; activation, % (test concentration not listed); 0.12% of 410,000 active; Q9GZU1; AID 624414; TRPML1-expressing cells, Ca2+ dye fluorescence, FDSS; in the data active = activation above about 50%; inconclusive = mostly about 30% to 49%; also: 0% is about no effect
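Tetracycline-induced TRPML1-DL cells are seeded and incubated overnight before loading with a no-wash Ca2+ dye and quencher. Agonist activity is taken from the 110 s fluorescence read following compound pin-transfer on an FDSS, before EC80 54-4 challenge.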
Numbers without * were called inactive; ? = inconclusive; . = no result given. Unless noted, calls follow the shape of the dose curve; as a rule, active = well fitted curve in the direction sought with a large enough effect; inconclusive = small, poorly fitted or top-dose-only effect, or another doubt; inactive = no such curve, though single readings can be large; an effect the other way counts as inactive or inconclusive.

SMILES	GLP1R inv ag	GLP1R cytotox	TRPML1 inh	GLP-1R agonist	TRPML1 ag
Cc1cccc(C)c1NC(=O)NC1CCc2ccccc21 (configuration not stated)	12%	-11%	4	5%	1
Cc1ccc(C(=O)CCC(=O)NCc2ccccc2)cc1	-5%	7%	-8	-2%	-1
Cc1ccc(Cn2c(=O)c3cccnc3n(Cc3ccc(F)cc3)c2=O)cc1	41%	-10%	14	.	-1
COc1ccc(S(=O)(=O)NCCS(=O)(=O)N2CCN(c3ccccc3)CC2)cc1C	-11%	0%	2	-1%	1
CC(C)(C)NCC(O)(c1ccc(Cl)cc1)c1ccc(Cl)cc1	4.5µM*	?	-4	0%	2
COc1cc(NC(=O)c2ccc(Cl)cc2)c(OC)cc1NC(=O)CN1CCCCC1	3.5µM*	?	2	19%	27
CCCCC(=O)Nc1ccc(C(=O)OCc2cc(=O)n3ccsc3n2)cc1	-9%	-3%	6	.	0
CSc1cccc(NC(=S)N(CCCN2CCCC2)Cc2cccn2Cc2ccc(Cl)cc2)c1	3.5µM*	11µM*	7	-5%	0
O=C(/C=C/c1ccc(N2CCC(c3ccccc3)=N2)cc1)c1ccccc1	-20%	245%	-3	5%	87*
COc1ccc2[nH]cc(CCNC(=S)NCCc3ccccc3)c2c1	8.9µM*	?	-13	12%	1
NNC(=O)c1cc(-c2cccs2)nc2ccccc12	?	-17%	4	5%	-1
CC(=O)c1cccc(NC(=O)CN2C(=O)c3cccnc3Sc3ccccc32)c1	26%	3%	-20	.	3
COc1ccc(OC)c(S(=O)(=O)N2CCC(C(=O)Nc3cccc(C(F)(F)F)c3)CC2)c1	10µM*	?	38	-13%	4
Cc1ccc(-c2nnc(Nc3ccc(S(N)(=O)=O)cc3)c3ccccc23)cc1S(=O)(=O)N1CCOCC1	-27%	-29%	-9	.	-1
COc1ccc2c(-c3ccccc3)cc(N3CCOCC3)nc2c1	10µM*	17%	10	10%	3
Cc1ccccc1S(=O)(=O)Cc1ccc(C(=O)N2CCN(c3cccc(C)c3C)CC2)o1	4.5µM*	?	29	-18%	0
CN1[C@@H]2CC[C@@H]1CC(OC(=O)[C@H](CO)c1ccccc1)C2 (some centres not stated)	.	.	.	7%	.
COc1ccc(N2CCC(CNC(=O)Nc3ccc(C)c(C)c3)C2)cc1 (configuration not stated)	6.3µM*	3%	3	-1%	0
O=C(CN1CCC(n2nnc3cc(C(F)(F)F)ccc32)CC1)Nc1ccc2c(c1)CCC2	4.5µM*	3%	51	1%	0
Cc1c(Cl)ccc2c(C(=O)NCCCn3nccc3C)cc(-c3ccccn3)nc12	?	-4%	18	0%	1
COc1ccc(N(Cc2cccs2)C(=O)Nc2ccccc2)cc1	?	-9%	0	.	1
CN(CC(=O)Nc1cccc(F)c1)C(=O)c1cc2c(s1)CCCCC2	?	-8%	45	13%	4
CCN1C(=O)c2ccccc2Sc2ccc(NC(=O)Nc3cccc([N+](=O)[O-])c3C)cc21	4%	8%	0	.	0
CCCC1=Nc2cc(C(=O)NCCOC)ccc2Sc2ccccc21	2.2µM*	?	-4	.	1
O=S(=O)(c1ccccc1)N1N=C(c2cccs2)CC1c1ccc(F)cc1 (configuration not stated)	?	2%	-9	1%	-1
O=c1cc(N2CCCCC2)c(-c2ccccc2)nn1Cc1ccc(F)cc1	2µM*	-5%	-3	-3%	0
Cc1cc(-n2c(=O)[nH]c(=O)n(C)c2=O)ccc1Oc1ccc(S(=O)(=O)C(F)(F)F)cc1	.	.	.	-4%	.
CC(=O)Nc1nonc1-c1nnc(SCC(=O)Nc2cc(C)ccc2C)n1-c1ccccc1	14%	-11%	4	.	-1
Cc1ccc(NC(=S)N(CCC(C)C)C(C)c2ccncc2)c(Cl)c1 (configuration not stated)	10µM*	-8%	-2	13%	0
